Laboratory results published in PubChem BioAssay (Tox21).
Inconclusive results are not listed. A number with no mark means an inactive call. Active and inactive are the calls of the source. Calls follow the shape of the dose curve; as a rule, active = well fitted cell-killing curve with a large enough effect in the repeat runs; inconclusive = weak or mixed curves; inactive = flat fitted curve, though single readings scatter.

Assay: qHTS RealTime-Glo MT Cell Viability Assay in HepG2 cells - 32 hour (AID 1224877); also: nearly all actives have a fitted effect of over 55% in size
Settings: RealTime-Glo luminescence; series mostly up to 76.8 µM; activity change, negative = cytotoxic: at the top concentration
Excerpt: U.S. Tox21 Program National Center for Advancing Translational Sciences [NCATS] NIH Chemical Genomics Center [NCGC] U.S. Environmental Protection Agency [EPA] National Institutes of Environmental Health Sciences [NIEHS] National Toxicology Program [NTP] U.S. Food and Drug Administration [FDA] Tox21 Assay Overview: Measure of cell viability is critical in the cell-base assay. Analysis of cell viability is necessary for the characterization of cell responses to cytotoxic drugs and environmental stress. A RealTime-Glo MT Cell Viability Assay to monitor cell viability in real time of continues cell culture during 40 hours of compound treatment was used to screen Tox21 10K library compounds in HepG2 cells. The RealTime-Glo MT Cell Viability Assay is a nonlytic, homogeneous, bioluminescent method to measure cell viability in real time using a simple, plate-based method. The assay involves adding NanoLuc luciferase and a cell-permeant prosubstrate to cells in culture. Viable cells reduce the proprietary prosubstrate to generate a substrate for NanoLuc luciferase. This substrate diffuses from cells into the surrounding culture medium, where it is rapidly used by the NanoLuc Enzyme to produce a luminescent signal. The signal correlates with the number of viable cells, making the assay well suited for cytotoxicity studies.
Tox21 Assay Protocol Summary: The mixture of HepG2 cell suspension and reagents were dispensed at 600cells/6 ul/well in 1536-well tissue culture treated black solid bottom plates using a Multidrop dispenser. After the assay plates were incubated at a 37 C/5% CO2 incubator for 5 hours, 23 nL of compounds dissolved in DMSO, positive and negative controls was transferred to the assay plate by a pintool work station. The plates were incubated at 37 C for 40 hours. The luminescence intensity were measured at 0h, 8h, 16h, 24h, 32h and 40h time points using ViewLux plate reader during compound treatment.
% is scaled to controls: 0 for no effect and ±100 for the full control effect.

| SMILES | activity change, negative = cytotoxic | Potency |
| --- | --- | --- |
| CC(=O)C(=O)CC(C)C | -0.116% | – |
| Nc1nc(-c2ccc([N+](=O)[O-])cc2)cs1 | -2.86% | – |
| CCN(Cc1cccc(S(=O)(=O)O)c1)c1ccc(C(=C2C=CC(=[N+](CC)Cc3cccc(S(=O)(=O)O)c3)C=C2)c2ccc(O)cc2S(=O)(=O)[O-])cc1 | -11.2% [at 35.3 µM] | – |
| CC(=O)OCCC(C)CC(C)(C)C (stereo not given) | -1.07% | – |
| O=C1NC(=O)c2cccc3cccc1c23 | -4.89% | – |
| CC1CCc2nccnc21 (stereo not given) | 3.7% | – |
| CCCCOCCOC(=O)c1cccnc1 | 1.63% [at 35.3 µM] | – |
| COc1ccc(/C=C/C(=O)c2ccc(OC)cc2OC)cc1 | -20.1% [at 35.3 µM] | – |
| CC(C(=O)O)c1ccc(C(=O)c2cccs2)cc1 (stereo not given) | 9.75% [at 35.3 µM] | – |
| CCCCCCCCCCCC(=O)OCC(O)CO (stereo not given) | 9.89% | – |
| CCN(Cc1cccc(S(=O)(=O)O)c1)c1ccc(C(=C2C=CC(=[N+](CC)Cc3cccc(S(=O)(=O)O)c3)C=C2)c2ccccc2S(=O)(=O)[O-])cc1 | -3.67% [at 35.3 µM] | – |
| NC(=O)c1ccccc1[N+](=O)[O-] | 1.27% | – |
| C1CCCCC1 | -2.6% | – |
| Cc1ccc(Nc2c(F)cccc2Cl)c(CC(=O)O)c1 | 0.433% [at 35.3 µM] | – |
| COc1ccc2nc(S(=O)Cc3ncc(C)c(OC)c3C)[nH]c2c1 (stereo not given) | – | inactive |
| CCCCCCCCCCCCCCN(C)C | 5.76% [at 15.8 µM] | – |
| N[C@@H](Cc1cc(I)c(O)c(I)c1)C(=O)O | -3.61% [at 35.3 µM] | – |
| Nc1c(Cl)cc(Cl)cc1[N+](=O)[O-] | 0.845% | – |
| CC1=CC[C@@H]2C[C@H]1C2(C)C | 2.7% [at 15.8 µM] | – |
| COc1cc(S(=O)(=O)Nc2ccccc2)c(OC)cc1N | -17.5% | – |

| SMILES | activity change, negative = cytotoxic | Potency |
| --- | --- | --- |
| COC1CCC=CO1 (stereo not given) | 0.173% | – |
| CCCCC[C@H](O)/C=C/[C@H]1[C@H](O)CC(=O)[C@@H]1C/C=C\CCCC(=O)O | 2.32% [at 35.3 µM] | – |
| CCOC(=O)N1CCC(Nc2ccc(Cl)cc2N)CC1 | -2.82% [at 35.3 µM] | – |
| CCCCCCCCCCCCCOC(=O)CCSCCC(=O)OCCCCCCCCCCCCC | 0.647% [at 15.8 µM] | – |
| COc1cc(NCc2ccc3nc(N)nc(N)c3c2C)cc(OC)c1OC | -1.27% [at 35.3 µM] | – |
| O=C(O)/C=C/c1ccc(O)c(O)c1 | -5.42% | – |
| CCC(Cl)CC(Cl)C(Cl)C(Cl)C(Cl)C(C)Cl (stereo not given) | -0.891% [at 15.8 µM] | – |
| COc1ccc(-c2cc(=S)ss2)cc1 | -5.39% [at 35.3 µM] | – |
| CC(=O)NNC(C)=O | -0.0887% | – |
| CC1=C2[C@@H]([C@H](C)CC[C@H]2/C=C(\C)C(=O)O)[C@H](O)C1 | 1.48% | – |
| COC(=O)CC(C(C)=O)C(=O)OC (stereo not given) | 0.888% | – |
| O=C1OC[C@H](Cc2cccc(O)c2)[C@H]1Cc1cccc(O)c1 | 1.03% [at 35.3 µM] | – |
| CCOC(=O)Oc1ccc(CCNC(=O)[C@H](CCSC)NC(C)=O)cc1OC(=O)OCC | 0.808% [at 35.3 µM] | – |
| O=C(c1ccccc1)C1CCC1 | 1.88% | – |
| CC1CCCC(=O)C1=O (stereo not given) | 1.39% | – |
| CC1CCC(C(C)CS)CC1S (stereo not given) | 2.07% | – |
| C/C(C=O)=C\c1ccccc1 | -0.522% | – |
| c1ccc(CNc2ncnc3c2ncn3C2CCCCO2)cc1 (stereo not given) | 0.331% | – |
| O=C1OC(=O)c2c(Br)c(Br)c(Br)c(Br)c21 | 0.425% | – |
| Nc1ccc(N=Nc2ccc(N)cc2)cc1 | -2.09% [at 35.3 µM] | – |
